# LYPLA1 inh: LYPLA1 (human) inhibition in PME1 counter-screen | actives 0.16% (n = 320,000) | AID 2174 | recombinant LYPLA1, FP-Rh probe fluorescence polarization | O75608 | inhibition, % at 5.9 µM;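 active = inhibition above the mean of all tested compounds plus 3 SD, set per campaign, cut at about 14% in these data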;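 also: inhibitors block serine hydrolase probe labeling of LYPLA1 so polarization falls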
# Target sequence (O75608 whole entry, looked up): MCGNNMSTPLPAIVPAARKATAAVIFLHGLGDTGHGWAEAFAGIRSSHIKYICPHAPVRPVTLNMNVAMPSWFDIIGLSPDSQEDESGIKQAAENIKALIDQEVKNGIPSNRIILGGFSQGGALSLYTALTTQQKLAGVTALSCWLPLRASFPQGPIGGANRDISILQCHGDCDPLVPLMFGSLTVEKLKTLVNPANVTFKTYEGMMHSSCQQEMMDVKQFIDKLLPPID
# LYPLA2 inh: LYPLA2 (human) inhibition in PME1 counter-screen; O95372; recombinant LYPLA2, FP-Rh probe fluorescence polarization; inhibition, % at 5.9 µM; actives 0.38% (n = 320,000); AID 2177;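 active = inhibition above the screen-wide mean plus 3 SD, limit set per campaign, cut at about 26% in these data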
# Target sequence (O95372 whole entry, looked up): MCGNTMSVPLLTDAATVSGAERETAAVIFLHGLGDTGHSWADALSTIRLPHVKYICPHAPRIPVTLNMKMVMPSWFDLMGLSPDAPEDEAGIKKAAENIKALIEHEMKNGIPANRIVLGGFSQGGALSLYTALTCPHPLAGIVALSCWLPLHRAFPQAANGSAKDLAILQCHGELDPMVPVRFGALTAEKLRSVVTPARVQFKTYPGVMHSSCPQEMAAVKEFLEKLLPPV
# DTT redox prof: compounds producing H2O2 with reducing agent – biochemical, NIH compound library profiling, artefact control for MLSCN library redox annotation, primary screen. DTT-dependent redox cycling H2O2, phenol red/HRP absorbance; 100% = 100 µM peroxide control, 0% = buffer. activation, % at 10 µM. actives 0.03% (n = 200,000). AID 878;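 active = activation of at least 50% relative to the plate's high and low controls in the primary single-dose screen; inactive = activation below 50%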;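 also: compound incubated with DTT at 0.8 mM final as the reducing agent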
# p97 ATPase inh: blocks human p97 ATPase activity; actives 0.42% (n = 220,000); inhibition, % at 8 µM; P55072; AID 1481; recombinant p97 ATPase, Kinase-Glo ATP luminescence, 3 h; in the data active = inhibition above about 15%
# p97 inh conf: confirmation of human p97 ATPase inhibitors; shares compounds with p97 ATPase inh; recombinant p97 ATPase, Kinase-Glo ATP luminescence; inhibition, % at 8 µM; actives 44% (n = 760); AID 1517;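 active = percent inhibition of p97 ATPase above a set limit, the primary screen's mean plus 3 SD, cut at about 15% in these data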
# Hits are given with their value; n = inactive; x = not tested or not shown. Most compounds without a hit are left out; they make up all but 0.74% or so of the library.
SMILES,LYPLA1 inh,LYPLA2 inh,DTT redox prof,p97 ATPase inh,p97 inh conf
O=C(CCCn1c(=S)[nH]c2cc3c(cc2c1=O)OCO3)N1CCN(c2ccc(Cl)cc2)CC1,n,n,n,n,x
O=C(O)c1c(NC(=O)N2CCOCC2)sc2c1CCCC2,n,n,x,x,x
O=C(O/N=C\c1ccc(N2CCOCC2)c([N+](=O)[O-])c1)c1ccc(F)cc1,n,n,n,n,x
Fc1ccccc1-c1nc(NCc2ccccc2)c2ccccc2n1,n,n,x,30,40
O=S(=O)(c1ccc(Cl)cc1)c1snnc1-c1ccccc1,n,n,n,15.8,n
CSc1nsc(SCc2ccc(F)cc2)n1,n,n,n,n,x
O=C(Nc1ccc(-c2cn3c(n2)SCC3)cc1)c1ccco1,n,n,x,n,x
Cc1nnsc1Sc1cccc(C(F)(F)F)c1,n,n,n,16,n
COc1cc2c(cc1NC(=O)CSc1nnc(Cc3cccs3)n1C)oc1ccccc12,n,n,n,21.6,16.5
O=C(Nc1ccc(S(=O)(=O)NCc2ccccc2)cc1)c1ccc(Br)o1,n,n,n,n,x
COCCC(=O)N1CCC(C(=O)Nc2ccc(Oc3ccccc3)nc2)CC1,n,n,x,x,x
COc1ccc(-c2cc(=O)n(CCC#N)[nH]2)cc1,n,n,n,25,n
COC(=O)c1ccc(C23CC4(C2)[C@H](CN(CC2CCCCC2)[C@@H]4c2ccccc2)C3c2ccc(C(F)(F)F)cc2)cc1 (some centres undefined),n,n,x,x,x
CC(C)CNC(=O)C(=O)NCC1CCCN1S(=O)(=O)c1cccs1 (centres undefined),n,n,x,x,x
c1ccc(CNc2nc(NCc3ccccc3)c3ccccc3n2)cc1,n,n,x,44,41
CCOC(=O)C1CCN(C(=O)c2[nH]c3ccc(OC)cc3c2C)CC1,n,n,x,x,x
CN(C)S(=O)(=O)c1cccc(NC(=S)N/N=C/c2ccc(O)c(O)c2O)c1,x,x,x,16.0,20.0
CC(Sc1nc2scc(-c3ccccc3)c2c(=O)[nH]1)C(=O)NC(N)=O (centres undefined),n,n,x,15,24
CCC(=N\NC(=O)COc1ccccc1OC)/C(CC)=N/NC(=O)COc1ccccc1OC,n,n,x,x,x
CC(C)C1Nc2ccc(C(=O)O)cc2C2C=CCC21 (centres undefined),n,n,n,n,x
c1cncc(-c2nc(NCc3ccc4c(c3)OCO4)c3ccccc3n2)c1,n,n,x,17,21
O=C1NC(=O)/C(=C/c2cccc(O)c2)N1,n,n,x,19,n
Cc1ccc(S(=O)(=O)N2CCOCC2)cc1C(=O)Nc1ccc(-c2cn3ccsc3n2)cc1,n,n,n,17.3,21.3
C[N+]1(C)CCC(=C2c3ccccc3CC(=O)c3sccc32)CC1,n,n,n,19,n
COc1ccc(C2CC(c3cccc(Cl)c3)n3nc(N)nc3N2)cc1 (centres undefined),n,n,n,n,x
SMILES,LYPLA1 inh,LYPLA2 inh,DTT redox prof,p97 ATPase inh,p97 inh conf
O=C1CCN2C=Nc3cccc4ccc1c2c34,n,n,n,26.3,n
CC(C)C(NC(=O)c1ccco1)C(=O)NC1CCCCCC1 (centres undefined),n,n,x,x,x
Cc1[nH]c2ccccc2c1/C=N/NC(=O)c1cc(-c2ccccc2)n[nH]1,n,n,x,20.6,17.3
COc1ccc(-c2nc(-c3ccc(O)cc3O)cs2)cc1OC,x,x,n,17.4,19.0
Cc1ccc(S(=O)(=O)c2c(N)n(CCCN(C)C)c3nc4ccccc4nc23)cc1,n,n,x,n,x
c1csc(-c2nc3c4ccccc4c4ccccc4c3[nH]2)c1,n,n,n,n,x
Clc1ccc(-c2nnc(C3CC3)o2)cc1,n,n,x,n,x
O=C(NNC(=O)c1cc2cc(Br)ccc2oc1=O)c1ccc(O)cc1O,n,n,n,19,24
C=CCN(CC=C)C(=O)COn1nnc2ccc(S(=O)(=O)N3CCOCC3)cc21,n,n,x,x,x
CCC12CN3CCN(CC(C3)/C1=N\NC(=O)c1ccc(C(C)(C)C)cc1)C2,n,n,n,21.0,n
O=S(=O)(c1ccc(F)cc1)c1snnc1-c1ccccc1,n,n,n,n,x
c1ccc(CN2CCN(C3=Nc4cccc5cccc3c45)CC2)cc1,x,x,n,n,x
NC(=O)c1ccc(Oc2ccc(Cl)cc2)c([N+](=O)[O-])c1,n,n,x,n,x
CC(=O)OCC(=O)C1=CCC2C3CCC4=CC(=O)C=CC4(C)C3(F)C(OC(C)=O)CC12C (centres undefined),n,n,n,14.8,n
Cn1c2ccccc2c2cc(/C=N/NC(=O)c3ccc(O)cc3O)ccc21,n,n,x,x,x
COc1ccc2cc(C#N)c(SCC(=O)N3CC(=O)Nc4ccccc43)nc2c1,n,n,x,15,n
CCN(CC)c1ccc(/C=C(\C#N)C(=O)NCc2ccco2)cc1,n,n,n,n,x
O=C1C=C(c2cc(F)ccc2F)C[C@@H](c2ccc(F)cc2)C1,n,n,x,x,x
COCCCNC(=O)c1cc2cc(Br)ccc2oc1=O,n,n,n,n,x
CN(C)C1=NCCN1CC1CCCC1,n,n,x,x,x
COc1ccccc1NC(=O)COc1ccc(Br)cc1CNCCCN1CCOCC1,n,n,n,n,x
NC(N)=Nc1cc2ccccc2c2ccccc12,n,n,x,14.9,n
COc1cccc(CNC(=O)COC(=O)c2cc([N+](=O)[O-])ccc2N2CCCC2)c1,n,n,x,x,x
Cc1cc(/C=C2\NC(=O)NC2=O)c(C)n1-c1ccc(N2CCOCC2)cc1,n,n,x,17,n
CCn1c2ccccc2c2c3ncc4cccn4c3ccc21,n,n,x,15,n
SMILES,LYPLA1 inh,LYPLA2 inh,DTT redox prof,p97 ATPase inh,p97 inh conf
Oc1ccc(-c2csc(-c3c[nH]c4ccccc34)n2)c(O)c1,n,n,n,19.3,22.5
O=C(/C=C/c1ccc(S(=O)(=O)N2CCOCC2)cc1)OCC(=O)c1ccc([N+](=O)[O-])cc1,n,n,x,n,x
CC(C)OC(=O)c1cc(C(=O)c2cc(Br)ccc2O)coc1=N,n,n,n,n,x
O=C(Oc1ccc(/C=N/NC(=O)c2ccccn2)cc1)c1cccc(F)c1,n,n,x,x,x
COc1ccc(-c2nc(-c3ccc(NC(=O)c4ccc(Br)o4)cc3)no2)cc1OC,n,n,n,16.9,n
CC(C)=CCC1=C(OCC(=O)O)C(=O)c2ccccc2C1=O,n,n,x,32.1,28.6
Cc1[nH]c2ccccc2c1/C=N/Nc1cccc(C(=O)O)c1,n,n,x,18.5,19.1
Fc1ccc(Nc2nc(NCc3ccco3)c3ccccc3n2)cc1,n,n,x,27,34
Cc1cc(=O)[nH]c2ccc(Cl)cc12,n,n,n,16,n
CS(=O)(=O)N(CC(=O)NCCc1ccccc1)c1cccc([N+](=O)[O-])c1,n,n,n,18,n
COc1cccc(N2C(=NC(=O)c3ccccc3)SC3CS(=O)(=O)CC32)c1 (centres undefined),n,n,x,x,x
CCOC(=O)C1Cc2ccccc2CN1 (centres undefined),n,n,n,15.3,n
CCOc1ccccc1NC(=O)c1cc(C(=O)c2cc(Br)ccc2O)coc1=N,n,n,n,25,34

# High-throughput results as filed in PubChem BioAssay.
